Test results reported in PubChem BioAssay (EPA / NIEHS).
Calls of active or inactive are those of the source. Rule for the calls: active = hit-call score of the fitted dose curve at least 0.9, where 1 is the maximum; inactive = score below 0.9.

Key:
Conditions in all cases: mRNA level, 48 h; actives raise or lower the signal
[1] = read-out: matrix metalloproteinase-3 (MMP3), MMP3 (gene 4314); test: LTEA_HepaRG_MMP3: Life Technologies and Expression Analysis (LTEA) Assay for matrix metalloproteinase-3 (MMP3) using HepaRG (AID 2283519)
Method in brief: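 Fluidigm-based TaqMan qRT-PCR, normalized to ACTB, GAPDH and POLR2A and fitted bidirectionally versus 0.5% DMSO, measured transcript levels. Treatment: duplicate 48 h exposures of HepaRG cells, ~100,000/well, to eight half-log concentrations topping at 100 uM.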

[2] = read-out: Paternally Expressed 10 (PEG10), PEG10 (gene 23089); test: LTEA_HepaRG_PEG10: Life Technologies and Expression Analysis (LTEA) Assay for Paternally Expressed 10 (PEG10) using HepaRG (AID 2283520);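 for AC50: PEG10 transcript by qRT-PCR normalised to ACTB GAPDH and POLR2A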
Method in brief: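 After 48 h exposure of differentiated HepaRG cells (0.5% DMSO vehicle, eight concentrations up to 100 uM, duplicates), PEG10 mRNA was measured by TaqMan qRT-PCR. Values were normalised to endogenous control genes and analysed bidirectionally against vehicle.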

[3] = read-out: Nuclear factor NF-kappa-B p105 subunit (Homo sapiens) (UniProt P19838); test: LTEA_HepaRG_NFKB1: Life Technologies and Expression Analysis (LTEA) Assay for Nuclear Factor Kappa B Subunit 1 (NFKB1) using HepaRG (AID 2283521)
Method in brief: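 Differentiated human HepaRG cells in serum-free induction medium with 0.5% DMSO were exposed for 48 h to eight half-log concentrations, top 100 uM, in duplicate. NFKB1 mRNA measured by Fluidigm TaqMan qRT-PCR, normalised to ACTB, GAPDH and POLR2A; bidirectional fit versus DMSO.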

[4] = read-out: Protein phosphatase 2A (PPP2R4), PTPA (gene 5524); test: LTEA_HepaRG_PPP2R4: Life Technologies and Expression Analysis (LTEA) Assay for Protein phosphatase 2A (PPP2R4) using HepaRG (AID 2283522)
Method in brief: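 Using HepaRG cultures maintained in 0.5% DMSO, chemicals are tested 48 h at up to 100 uM in duplicate. Induction or suppression of PPP2R4 mRNA, measured by qRT-PCR, is fitted bidirectionally against the vehicle baseline.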

[5] = read-out: Phosphatase and tensin (PTEN), PTEN (gene 5728); test: LTEA_HepaRG_PTEN: Life Technologies and Expression Analysis (LTEA) Assay for Phosphatase and tensin (PTEN) using HepaRG (AID 2283523)
Method in brief: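 Read-out: TaqMan qRT-PCR of PTEN transcript, normalized to three housekeeping genes, fitted in both directions against 0.5% DMSO. Differentiated human HepaRG cultures received chemicals for 48 h, eight-point half-log series topping at 100 uM.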

[6] = read-out: solute carrier (SLC22A1), SLC22A1 (gene 6580); test: LTEA_HepaRG_SLC22A1: Life Technologies and Expression Analysis (LTEA) Assay for solute carrier (SLC22A1) using HepaRG (AID 2283524)
Method in brief: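 Transcript level of SLC22A1 quantified by qRT-PCR (normalized to three housekeeping genes) after 48 h chemical exposure of HepaRG cells, eight concentrations up to 100 µM, half-log steps, 0.5% DMSO vehicle. Gain or loss relative to DMSO fitted bidirectionally.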

[7] = read-out: Pyruvate Dehydrogenase Kinase 4 (PDK4), PDK4 (gene 5166); test: LTEA_HepaRG_PDK4: Life Technologies and Expression Analysis (LTEA) Assay for Pyruvate Dehydrogenase Kinase 4 (PDK4) using HepaRG (AID 2283525)
Method in brief: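 Readout is qRT-PCR of PDK4 transcript, normalized to three housekeeping genes, with bidirectional fitting against 0.5% DMSO vehicle. Differentiated HepaRG cells were treated 48 h in serum-free induction medium, duplicate wells, eight-point half-log series topping at 100 uM.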

[8] = read-out: NAD(P)H dehydrogenase [quinone] 1 (NQO1), NQO1 (gene 1728); test: LTEA_HepaRG_NQO1: Life Technologies and Expression Analysis (LTEA) Assay for NAD(P)H dehydrogenase [quinone] 1 (NQO1) using HepaRG (AID 2283526)
Method in brief: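 In this assay, gene expression is read by qRT-PCR after 48 h exposure of HepaRG cells to eight concentrations (max 100 uM, half-log) in 0.5% DMSO. Each chemical runs in duplicate, and activity is scored relative to vehicle.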

[9] = read-out: Nuclear factor erythroid 2-related factor 2 (Homo sapiens) (UniProt Q16236); test: LTEA_HepaRG_NFE2L2: Life Technologies and Expression Analysis (LTEA) Assay for Nuclear factor erythroid 2-related factor 2 (NFE2L2) Transcription Factor using HepaRG (AID 2283527)
Method in brief: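 NFE2L2 transcript level was read by qRT-PCR (housekeeping ACTB/GAPDH/POLR2A normalisation) after 48 h chemical treatment of HepaRG in serum-free induction medium. Duplicate 8-point half-log curves, top 100 uM, 0.5% DMSO vehicle; up- or down-regulation fitted against vehicle.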

[10] = read-out: succinate dehydrogenase complex iron sulfur subunit B (SDHB), SDHB (gene 6390); test: LTEA_HepaRG_SDHB: Life Technologies and Expression Analysis (LTEA) Assay for succinate dehydrogenase complex iron sulfur subunit B (SDHB) using HepaRG (AID 2283528)
Method in brief: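 HepaRG cells (~100,000/well, plated 48 h) exposed in duplicate for 48 h in serum-free induction medium to 8-point half-log series from 100 uM in 0.5% DMSO; mRNA by qRT-PCR normalised to ACTB, GAPDH, POLR2A; bidirectional fit versus DMSO.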

[11] = read-out: Signal transducer and activator of transcription 3 (Homo sapiens) (UniProt P40763); test: LTEA_HepaRG_STAT3: Life Technologies and Expression Analysis (LTEA) Assay for Signal transducer and activator of transcription (STAT3) using HepaRG (AID 2283529)
Method in brief: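 STAT3 transcript quantified by qRT-PCR against three housekeeping genes (ACTB, GAPDH, POLR2A), fitted both directions relative to DMSO. HepaRG cultures exposed 48 h to eight half-log concentrations, top 100 uM, 0.5% DMSO, serum-free induction medium.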

[12] = read-out: solute carrier (SLCO1B1), SLCO1B1 (gene 10599); test: LTEA_HepaRG_SLCO1B1: Life Technologies and Expression Analysis (LTEA) Assay for solute carrier (SLCO1B1) using HepaRG (AID 2283530)
Method in brief: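 Differentiated human HepaRG cells, plated 48 h, switched to serum-free induction medium and exposed in duplicate for 48 h to 8 half-log concentrations (top 100 uM) in 0.5% DMSO. SLCO1B1 mRNA by TaqMan qRT-PCR, normalized to ACTB/GAPDH/POLR2A.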

[13] = read-out: sulfotransferase 2A1 (SULT2A1), SULT2A1 (gene 6822); test: LTEA_HepaRG_SULT2A1: Life Technologies and Expression Analysis (LTEA) Assay for sulfotransferase 2A1 (SULT2A1) using HepaRG (AID 2283531)
Method in brief: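 Differentiated human HepaRG cells in serum-free induction medium were exposed for 48 h to eight half-log concentrations (top 100 uM, 0.5% DMSO). SULT2A1 mRNA was measured by qRT-PCR, normalized to ACTB, GAPDH and POLR2A, and fitted bidirectionally against DMSO.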

[14] = read-out: Transforming Growth Factor (TGFA), TGFA (gene 7039); test: LTEA_HepaRG_TGFA: Life Technologies and Expression Analysis (LTEA) Assay for Transforming Growth Factor (TGFA) using HepaRG (AID 2283532)
Method in brief: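 TGFA transcript quantified by qRT-PCR (Fluidigm arrays) against three housekeeping genes, after 48 hours chemical treatment of HepaRG cells. Top concentration 100 uM with half-log dilutions, 8 points, duplicates, 0.5% DMSO.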

[15] = read-out: Transforming Growth Factor (TGFB1), TGFB1 (gene 7040); test: LTEA_HepaRG_TGFB1: Life Technologies and Expression Analysis (LTEA) Assay for Transforming Growth Factor (TGFB1) Transporter using HepaRG (AID 2283533)
Method in brief: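 Differentiated human HepaRG cells in serum-free induction medium were exposed in duplicate for 48 h to eight concentrations (top 100 uM, half-log steps, 0.5% DMSO). TGFB1 mRNA was quantified by qRT-PCR, normalized to ACTB, GAPDH, POLR2A, and fitted bidirectionally against DMSO.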

TIMP1, TIMP1 (gene 7076) = test: LTEA_HepaRG_TIMP1: Life Technologies and Expression Analysis (LTEA) Assay for TIMP1 using HepaRG (AID 2283534);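 note: TaqMan qRT-PCR signal normalized to ACTB GAPDH and POLR2A housekeeping genes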
Method in brief: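 Differentiated human HepaRG cells in serum-free induction medium were exposed 48 h to chemicals (8 half-log concentrations, top 100 uM, 0.5% DMSO). TIMP1 mRNA was quantified by TaqMan qRT-PCR, normalized to ACTB/GAPDH/POLR2A; bidirectional fit versus DMSO.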

[16] = read-out: Tumor necrosis factor receptor 1 (TNFRSF1A), TNFRSF1A (gene 7132); test: LTEA_HepaRG_TNFRSF1A: Life Technologies and Expression Analysis (LTEA) Assay for Tumor necrosis factor receptor 1 (TNFRSF1A) using HepaRG (AID 2283535)
Method in brief: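 Differentiated human HepaRG cells were exposed in duplicate for 48 h in serum-free induction medium to eight concentrations (top 100 uM, half-log steps, 0.5% DMSO). TNFRSF1A mRNA was quantified by qRT-PCR, normalized to ACTB, GAPDH and POLR2A, then fitted bidirectionally against DMSO.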

[17] = read-out: Thyroid Hormone Responsive (THRSP), THRSP (gene 7069); test: LTEA_HepaRG_THRSP: Life Technologies and Expression Analysis (LTEA) Assay for Thyroid Hormone Responsive (THRSP) using HepaRG (AID 2283536)
Method in brief: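 THRSP transcript quantified by Fluidigm qRT-PCR against three housekeeping genes after 48 h chemical exposure of HepaRG cells in serum-free induction medium; eight-point half-log series, top 100 uM, 0.5% DMSO vehicle, duplicate wells.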

[18] = read-out: Cellular tumor antigen p53 (Homo sapiens) (UniProt P04637); test: LTEA_HepaRG_TP53: Life Technologies and Expression Analysis (LTEA) Assay for Tumor Protein P53 (TP53) using HepaRG (AID 2283537)
Method in brief: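 Differentiated HepaRG cells in serum-free induction medium exposed 48 h in duplicate to 8 half-log concentrations, top 100 uM, 0.5% DMSO. TP53 mRNA by TaqMan qRT-PCR (Fluidigm), normalized to ACTB, GAPDH, POLR2A; fitted bidirectionally versus DMSO.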

[19] = read-out: UDP glucuronosyltransferase (UGT1A1), UGT1A1 (gene 54658); test: LTEA_HepaRG_UGT1A1: Life Technologies and Expression Analysis (LTEA) Assay for UDP glucuronosyltransferase (UGT1A1) using HepaRG (AID 2283538)
Method in brief: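 mRNA induction or loss of UGT1A1, by TaqMan qRT-PCR, in duplicate HepaRG wells after 48 h exposure to half-log dilutions topping at 100 uM; DMSO (0.5%) served as baseline.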

Measured: AC50

Chain of Nuclear factor NF-kappa-B p105 subunit (Homo sapiens) (P19838 whole entry, looked up): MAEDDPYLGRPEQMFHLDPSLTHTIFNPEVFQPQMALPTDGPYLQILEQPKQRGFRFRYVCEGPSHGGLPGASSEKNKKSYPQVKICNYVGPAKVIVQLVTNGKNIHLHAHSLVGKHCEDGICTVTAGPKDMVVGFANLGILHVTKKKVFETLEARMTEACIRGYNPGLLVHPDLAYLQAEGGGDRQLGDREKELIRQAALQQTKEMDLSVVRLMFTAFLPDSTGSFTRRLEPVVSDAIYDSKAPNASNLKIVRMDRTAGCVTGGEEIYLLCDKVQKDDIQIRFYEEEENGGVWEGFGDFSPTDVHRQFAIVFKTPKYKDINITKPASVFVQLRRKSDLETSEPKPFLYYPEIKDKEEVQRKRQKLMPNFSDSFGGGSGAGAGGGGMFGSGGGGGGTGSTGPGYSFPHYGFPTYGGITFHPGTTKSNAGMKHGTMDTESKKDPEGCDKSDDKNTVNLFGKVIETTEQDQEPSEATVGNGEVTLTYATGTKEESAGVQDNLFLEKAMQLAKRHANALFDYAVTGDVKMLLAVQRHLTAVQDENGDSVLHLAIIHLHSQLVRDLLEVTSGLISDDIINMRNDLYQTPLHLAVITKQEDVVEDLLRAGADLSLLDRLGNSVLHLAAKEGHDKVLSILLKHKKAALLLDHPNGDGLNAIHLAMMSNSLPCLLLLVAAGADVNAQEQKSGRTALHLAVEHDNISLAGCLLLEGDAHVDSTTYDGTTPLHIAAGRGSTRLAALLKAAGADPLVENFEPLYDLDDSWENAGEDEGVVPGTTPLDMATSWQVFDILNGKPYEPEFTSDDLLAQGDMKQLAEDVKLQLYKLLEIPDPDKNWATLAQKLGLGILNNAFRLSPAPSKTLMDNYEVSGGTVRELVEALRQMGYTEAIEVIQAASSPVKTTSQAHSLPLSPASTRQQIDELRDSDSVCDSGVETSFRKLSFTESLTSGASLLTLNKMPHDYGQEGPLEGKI
Chain of Cellular tumor antigen p53 (Homo sapiens) (P04637 whole entry, looked up): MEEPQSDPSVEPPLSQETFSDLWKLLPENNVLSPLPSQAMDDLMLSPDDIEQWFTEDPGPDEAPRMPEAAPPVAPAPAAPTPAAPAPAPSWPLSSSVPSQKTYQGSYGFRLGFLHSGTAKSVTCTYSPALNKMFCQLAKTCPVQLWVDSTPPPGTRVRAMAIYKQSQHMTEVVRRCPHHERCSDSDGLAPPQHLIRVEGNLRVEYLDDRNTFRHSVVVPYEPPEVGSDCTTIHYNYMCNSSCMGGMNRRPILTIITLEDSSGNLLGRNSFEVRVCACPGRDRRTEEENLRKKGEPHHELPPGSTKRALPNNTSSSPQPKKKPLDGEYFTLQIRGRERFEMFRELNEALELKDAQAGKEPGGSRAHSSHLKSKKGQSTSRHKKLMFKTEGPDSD
Chain of Signal transducer and activator of transcription 3 (Homo sapiens) (P40763 whole entry, looked up): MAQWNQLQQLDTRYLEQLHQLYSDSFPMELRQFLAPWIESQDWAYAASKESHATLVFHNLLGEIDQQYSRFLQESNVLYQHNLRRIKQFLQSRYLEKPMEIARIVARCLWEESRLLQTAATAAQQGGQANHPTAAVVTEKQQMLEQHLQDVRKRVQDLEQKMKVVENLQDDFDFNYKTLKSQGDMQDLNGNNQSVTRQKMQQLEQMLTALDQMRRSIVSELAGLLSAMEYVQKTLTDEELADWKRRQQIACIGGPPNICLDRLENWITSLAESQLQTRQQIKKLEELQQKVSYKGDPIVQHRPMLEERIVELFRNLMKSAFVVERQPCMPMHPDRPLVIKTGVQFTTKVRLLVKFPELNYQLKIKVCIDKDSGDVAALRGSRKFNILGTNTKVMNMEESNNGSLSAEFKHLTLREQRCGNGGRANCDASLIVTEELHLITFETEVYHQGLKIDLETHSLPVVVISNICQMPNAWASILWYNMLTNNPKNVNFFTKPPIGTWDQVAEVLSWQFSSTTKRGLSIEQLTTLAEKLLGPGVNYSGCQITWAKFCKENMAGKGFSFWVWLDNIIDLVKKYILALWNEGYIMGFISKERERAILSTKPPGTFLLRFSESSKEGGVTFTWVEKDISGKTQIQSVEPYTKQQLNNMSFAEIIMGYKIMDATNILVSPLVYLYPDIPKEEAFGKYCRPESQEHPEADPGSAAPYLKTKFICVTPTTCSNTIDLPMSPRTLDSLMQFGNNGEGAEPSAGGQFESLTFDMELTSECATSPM
Chain of Nuclear factor erythroid 2-related factor 2 (Homo sapiens) (Q16236 whole entry, looked up): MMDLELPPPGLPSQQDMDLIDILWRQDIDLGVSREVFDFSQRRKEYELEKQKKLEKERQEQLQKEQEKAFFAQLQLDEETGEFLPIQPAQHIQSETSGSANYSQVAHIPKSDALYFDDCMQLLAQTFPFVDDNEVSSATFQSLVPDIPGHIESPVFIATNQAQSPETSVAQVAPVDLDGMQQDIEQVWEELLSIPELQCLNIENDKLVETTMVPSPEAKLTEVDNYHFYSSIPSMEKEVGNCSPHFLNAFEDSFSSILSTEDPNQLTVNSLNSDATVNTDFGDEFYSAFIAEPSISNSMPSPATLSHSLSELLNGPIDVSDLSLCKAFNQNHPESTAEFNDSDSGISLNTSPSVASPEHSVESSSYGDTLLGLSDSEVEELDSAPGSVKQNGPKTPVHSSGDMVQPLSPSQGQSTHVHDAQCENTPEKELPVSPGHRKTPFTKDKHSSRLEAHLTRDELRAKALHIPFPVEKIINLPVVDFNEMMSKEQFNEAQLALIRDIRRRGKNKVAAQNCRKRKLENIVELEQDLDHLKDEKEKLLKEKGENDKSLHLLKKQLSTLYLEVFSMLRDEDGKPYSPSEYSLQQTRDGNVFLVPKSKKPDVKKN

COCC(C)N(C(=O)CCl)c1c(C)csc1C (stereo unspecified)
active: [6] 73.3 µM
not listed: [19]
inactive: all other assays above

CCN(CC)c1nc(C)cc(OP(=S)(OC)OC)n1
active: [19] 12.8 µM
inactive: all other assays above

COC(=O)NS(=O)(=O)c1ccc(N)cc1
not listed: TIMP1, TIMP1 (gene 7076) | [19]
inactive: all other assays above

CC1(C)CON(Cc2ccccc2Cl)C1=O
active: [2] 22.5 µM | [19] 9.92 µM
not listed: TIMP1, TIMP1 (gene 7076)
inactive: all other assays above

O=C(O)c1c(Cl)ccc2cc(Cl)cnc12
not listed: [18] | [19]
inactive: all other assays above

N#CN=C1SCCN1Cc1ccc(Cl)nc1
inactive: all assays above

C=C(C)CN(CC)c1c([N+](=O)[O-])cc(C(F)(F)F)cc1[N+](=O)[O-]
not listed: TIMP1, TIMP1 (gene 7076) | [19]
inactive: all other assays above

CCOc1nc(F)cc2nc(S(=O)(=O)Nc3c(Cl)cccc3Cl)nn12
active: [1] 50 µM | [6] 50 µM
not listed: TIMP1, TIMP1 (gene 7076) | [19]
inactive: all other assays above

CC(C)N1C(=O)N(c2ccccc2)CSC1=NC(C)(C)C
active: [1] 26.4 µM | [2] 12.7 µM | [4] 77.4 µM | [6] 81.4 µM | [7] 87.8 µM | [10] 50 µM | [13] 96.5 µM | [14] 79.4 µM | [18] 76.2 µM
not listed: TIMP1, TIMP1 (gene 7076) | [19]
inactive: all other assays above

CCNP(=S)(OC)O/C(C)=C/C(=O)OC(C)C (stereo unspecified)
active: [1] 50 µM | [9] 9.92 µM | [17] 32.6 µM | [19] 9.32 µM
inactive: all other assays above

CS(=O)(=O)c1cc(C(F)(F)F)ccc1C(=O)c1cnoc1C1CC1
not listed: [19]
inactive: all other assays above

CC1(C)C(C=C(Cl)Cl)C1C(=O)OC(C#N)c1cccc(Oc2ccccc2)c1 (stereo unspecified)
active: [2] 50 µM | [7] 50 µM | [19] 17.3 µM
inactive: all other assays above

Nc1c(Cl)c(Cl)nc(C(=O)O)c1Cl
not listed: [19]
inactive: all other assays above
